# Test results as given in the supplement of paper PMC8728848.
# This excerpt belongs to a sample that is enriched for the strongest signals.
# B1: NKR-PIC (Mus musculus) (protein)
# chain: GTGQKPSREKCCVFIQENLNKTTDCSVNLECPQDWLLHRDKCFHVSQVSNTWEEGQADCGRKGATLLLIQDQEELRFLLDSIKEKYNSFWIGLRFTLPDMNWKWINGTTFNSDVLKITGVTENGSCASILGDKVTPESCASDNRWICQKELNHETPSNDSGT
# Key:
# Assay in all cases: glycan array binding signal (z-score within array); higher = stronger binding
# Conditions in all cases: glycan notation: IUPAC condensed, linker removed
# Fuc(a1-2)Gal(b1-3)GalNAc = target: Fuc(a1-2)Gal(b1-3)GalNAc
# Method in brief: (§1)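 Glycan array binding is given as a within-array Z-score, which can be read as non-binding when negative. The arrays, 3228 of them, came from the Consortium for Functional Glycomics database and were retained only where the protein sequence was available. Z-scores were averaged across arrays of the same protein sequence at different concentrations or buffers and across linkers.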
# Fuc(a1-2)Gal(b1-3)GlcNAc = target: Fuc(a1-2)Gal(b1-3)GlcNAc
# Method in brief: as §1
# [1] = target: Fuc(a1-2)Gal(b1-3)GlcNAc(b1-2)Man(a1-3)[Fuc(a1-2)Gal(b1-3)GlcNAc(b1-2)Man(a1-6)]Man(b1-4)GlcNAc(b1-4)GlcNAc
# Method in brief: as §1
# [2] = target: Fuc(a1-2)Gal(b1-3)GlcNAc(b1-3)GalNAc
# Method in brief: as §1
# [3] = target: Fuc(a1-2)Gal(b1-3)GlcNAc(b1-3)[Neu5Ac(a2-6)Gal(b1-4)GlcNAc(b1-6)]Gal(b1-4)Glc
# Method in brief: as §1
# [4] = target: Fuc(a1-2)Gal(b1-4)GlcNAc(b1-2)Man
# Method in brief: as §1
# [5] = target: Fuc(a1-2)Gal(b1-4)GlcNAc6S
# Method in brief: as §1
# Fuc(a1-2)Gal6S(b1-4)Glc = target: Fuc(a1-2)Gal6S(b1-4)Glc
# Method in brief: as §1
# [6] = target: Fuc(a1-2)[Gal(a1-3)]Gal(b1-4)GlcNAc(b1-2)Man(a1-3)[Fuc(a1-2)[Gal(a1-3)]Gal(b1-4)GlcNAc(b1-2)Man(a1-6)]Man(b1-4)GlcNAc(b1-4)[Fuc(a1-6)]GlcNAc
# Method in brief: as §1
# [7] = target: Fuc(a1-2)[GalNAc(a1-3)]Gal(b1-3)GlcNAc(b1-2)Man(a1-3)[Fuc(a1-2)[GalNAc(a1-3)]Gal(b1-3)GlcNAc(b1-2)Man(a1-6)]Man(b1-4)GlcNAc(b1-4)[Fuc(a1-6)]GlcNAc
# Method in brief: as §1
# [8] = target: Fuc(a1-2)[GalNAc(a1-3)]Gal(b1-3)GlcNAc(b1-6)GalNAc
# Method in brief: as §1
# [9] = target: Gal(a1-3)Gal(b1-4)GlcNAc(b1-3)GalNAc
# Method in brief: as §1
# [10] = target: Gal(b1-3)GlcNAc(b1-6)[Gal(b1-3)]GalNAc
# Method in brief: as §1
# [11] = target: Gal(b1-3)[Fuc(a1-4)]GlcNAc
# Method in brief: as §1
# [12] = target: Gal(b1-4)GlcNAc(b1-2)Man(a1-3)[Gal(b1-4)GlcNAc(b1-2)Man(a1-6)][Gal(b1-4)GlcNAc(b1-4)]Man(b1-4)GlcNAc(b1-4)[Fuc(a1-6)]GlcNAc
# Method in brief: as §1
# [13] = target: Gal(b1-4)GlcNAc(b1-2)Man(a1-6)Man(b1-4)GlcNAc(b1-4)GlcNAc
# Method in brief: as §1
# Gal3S(b1-3)GalNAc = target: Gal3S(b1-3)GalNAc
# Method in brief: as §1
# [14] = target: Gal3S(b1-3)[Fuc(a1-4)]GlcNAc
# Method in brief: as §1
# Gal6S(b1-4)Glc = target: Gal6S(b1-4)Glc
# Method in brief: as §1
# [15] = target: GalNAc(b1-4)GlcNAc(b1-2)Man
# Method in brief: as §1
# GalNAc(b1-6)GalNAc = target: GalNAc(b1-6)GalNAc
# Method in brief: as §1
# [16] = target: GalNAc3S(b1-4)[Fuc(a1-3)]GlcNAc
# Method in brief: as §1
# GalNAc6S(b1-4)GlcNAc = target: GalNAc6S(b1-4)GlcNAc
# Method in brief: as §1
# [17] = target: GlcNAc(a1-3)Gal(b1-4)GlcNAc
# Method in brief: as §1
# [18] = target: GlcNAc(a1-4)Gal(b1-3)GlcNAc
# Method in brief: as §1
# [19] = target: GlcNAc(a1-4)Gal(b1-4)GlcNAc(b1-3)Gal(b1-4)GlcNAc(b1-3)Gal(b1-4)GlcNAc
# Method in brief: as §1
# [20] = target: GlcNAc(b1-2)Man(a1-3)[GlcNAc(b1-2)Man(a1-6)]Man(b1-4)GlcNAc(b1-4)[Fuc(a1-6)]GlcNAc
# Method in brief: as §1
# [21] = target: GlcNAc(b1-2)Man(a1-3)[GlcNAc(b1-4)][GlcNAc(b1-2)Man(a1-6)]Man(b1-4)GlcNAc(b1-4)GlcNAc
# Method in brief: as §1
# [22] = target: GlcNAc(b1-2)Man(a1-3)[GlcNAc(b1-4)][GlcNAc(b1-2)Man(a1-6)]Man(b1-4)GlcNAc(b1-4)[Fuc(a1-6)]GlcNAc
# Method in brief: as §1
# [23] = target: GlcNAc(b1-4)GlcNAc(b1-4)GlcNAc
# Method in brief: as §1
# [24] = target: GlcNAc(b1-4)GlcNAc(b1-4)GlcNAc(b1-4)GlcNAc(b1-4)GlcNAc(b1-4)GlcNAc
# Method in brief: as §1
# [25] = target: Man(a1-2)Man(a1-3)[Man(a1-6)]Man(a1-6)[Man(a1-2)Man(a1-3)]Man(b1-4)GlcNAc(b1-4)GlcNAc
# Method in brief: as §1
# [26] = target: Man(a1-2)Man(a1-6)[Man(a1-3)]Man(a1-6)[Man(a1-2)Man(a1-2)Man(a1-3)]Man
# Method in brief: as §1
# MurNAc(b1-4)GlcNAc = target: MurNAc(b1-4)GlcNAc
# Method in brief: as §1
# Neu5Ac(a2-6)Gal = target: Neu5Ac(a2-6)Gal
# Method in brief: as §1
# [27] = target: Neu5Ac(a2-6)Gal(b1-4)GlcNAc(b1-2)Man(a1-3)[GlcNAc(b1-2)Man(a1-6)]Man(b1-4)GlcNAc(b1-4)GlcNAc
# Method in brief: as §1
# [28] = target: Neu5Ac(a2-6)Gal(b1-4)GlcNAc(b1-3)Gal(b1-4)GlcNAc(b1-3)[Neu5Ac(a2-6)Gal(b1-4)GlcNAc(b1-3)Gal(b1-4)GlcNAc(b1-6)]GalNAc
# Method in brief: as §1
# [29] = target: Neu5Ac(a2-6)GalNAc(b1-4)GlcNAc
# Method in brief: as §1
# [30] = target: Neu5Ac(a2-6)GlcNAc(b1-4)GlcNAc(b1-4)GlcNAc
# Method in brief: as §1
# [31] = target: Neu5Gc(a2-3)Gal(b1-4)GlcNAc
# Method in brief: as §1
binder,measurement,setting,value
B1,glycan array binding signal (z-score),Fuc(a1-2)Gal(b1-3)GalNAc,-0.288
same,glycan array binding signal (z-score),Fuc(a1-2)Gal(b1-3)GlcNAc,-0.281
same,glycan array binding signal (z-score),[1],-0.138
same,glycan array binding signal (z-score),[2],-0.371
same,glycan array binding signal (z-score),[3],-0.362
same,glycan array binding signal (z-score),[4],-0.316
same,glycan array binding signal (z-score),[5],-0.32
same,glycan array binding signal (z-score),Fuc(a1-2)Gal6S(b1-4)Glc,-0.317
same,glycan array binding signal (z-score),[6],-0.335
same,glycan array binding signal (z-score),[7],-0.375
same,glycan array binding signal (z-score),[8],-0.363
same,glycan array binding signal (z-score),[9],-0.361
same,glycan array binding signal (z-score),[10],-0.308
same,glycan array binding signal (z-score),[11],-0.262
same,glycan array binding signal (z-score),[12],-0.225
same,glycan array binding signal (z-score),[13],-0.334
same,glycan array binding signal (z-score),Gal3S(b1-3)GalNAc,-0.25
same,glycan array binding signal (z-score),[14],-0.318
same,glycan array binding signal (z-score),Gal6S(b1-4)Glc,-0.305
same,glycan array binding signal (z-score),[15],5.67
same,glycan array binding signal (z-score),GalNAc(b1-6)GalNAc,0.458
same,glycan array binding signal (z-score),[16],-0.38
same,glycan array binding signal (z-score),GalNAc6S(b1-4)GlcNAc,4.94
same,glycan array binding signal (z-score),[17],3.83
same,glycan array binding signal (z-score),[18],1.3
same,glycan array binding signal (z-score),[19],4.1
same,glycan array binding signal (z-score),[20],-0.287
same,glycan array binding signal (z-score),[21],3.99
same,glycan array binding signal (z-score),[22],3.73
same,glycan array binding signal (z-score),[23],4.83
same,glycan array binding signal (z-score),[24],4.62
same,glycan array binding signal (z-score),[25],-0.325
same,glycan array binding signal (z-score),[26],-0.367
same,glycan array binding signal (z-score),MurNAc(b1-4)GlcNAc,4.79
same,glycan array binding signal (z-score),Neu5Ac(a2-6)Gal,-0.258
same,glycan array binding signal (z-score),[27],-0.338
same,glycan array binding signal (z-score),[28],-0.332
same,glycan array binding signal (z-score),[29],4.03
same,glycan array binding signal (z-score),[30],5.02
same,glycan array binding signal (z-score),[31],-0.264
